HepG2 tox-1 = qHTS for Inhibitors of TGF-b: Cytotox Counterscreen. HepG2 CAGA-GFP viability, ATP luminescence, 18 h. 0.76% of 410,000 active. Potency, µM (doses to about 46.1 µM), hits mostly cytotoxic. AID 588856, 2011
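HepG2 CAGA-GFP cells (1000/well, DMEM with 1% FBS) received compound, then TGF-beta at 500 pg/mL final, and were incubated 18 hours at 37 degrees C. Viability was read by CellTiter-Glo luminescence. Media-only wells were set as complete cell-killing and DMSO as no toxicity.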
LDHA block = qHTS assay for inhibitors of human lactate dehydrogenase; 0.15% of 480,000 active; AID 1347041, 2019; L-lactate dehydrogenase A chain (Homo sapiens), P00338; purified LDHA, NADH/diaphorase-resazurin fluorescence; active compounds read low; activity change, % (values are at about 110 or 230 µM); in the data active = activity change below about -30%; inconclusive = mostly about -25% to -30%
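Remaining NADH was detected by diaphorase (0.133 mg/mL) converting 37 µM resazurin to fluorescent resorufin, read at 0 and 20 minutes. The preceding 5-minute room-temperature reaction used 2 nM LDHA, 0.2 mM sodium pyruvate and 0.06 mM NADH at pH 7.4.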
TGFb inhibitor = qHTS for Inhibitors of TGF-b; HepG2 CAGA-GFP TGF-b/SMAD3 reporter, GFP fluorescence, 18 h; TGF-beta stimulated, 500 pg/mL final; Potency, µM (titrated, usually from 46.1 µM), most hits filed as inhibitors; 1.2% of 410,000 active; AID 588855, 2011; also: nearly all actives have a fitted effect of over 65% in size
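Smad-responsive CAGA-GFP expression was quantified in HEPG2 cells exposed to compounds and 500 pg/mL final TGF-beta for 18 h at 37 degrees C; unstimulated wells defined full inhibition.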
IDH1 R132H inh = qHTS for Inhibitors of mutant isocitrate dehydrogenase 1 (IDH1): qHTS; IDH1-R132H enzyme, NADPH consumption, diaphorase/resazurin fluorescence; Potency, µM (series often up to 76.6 µM), hits mostly inhibitors; AID 602179, 2012; 0.093% of 390,000 active; Isocitrate dehydrogenase [NADP] cytoplasmic (Homo sapiens), O75874; also: nearly all actives have a fitted effect of over 65% in size
Target sequence (O75874 whole entry R132H, stated change not applied): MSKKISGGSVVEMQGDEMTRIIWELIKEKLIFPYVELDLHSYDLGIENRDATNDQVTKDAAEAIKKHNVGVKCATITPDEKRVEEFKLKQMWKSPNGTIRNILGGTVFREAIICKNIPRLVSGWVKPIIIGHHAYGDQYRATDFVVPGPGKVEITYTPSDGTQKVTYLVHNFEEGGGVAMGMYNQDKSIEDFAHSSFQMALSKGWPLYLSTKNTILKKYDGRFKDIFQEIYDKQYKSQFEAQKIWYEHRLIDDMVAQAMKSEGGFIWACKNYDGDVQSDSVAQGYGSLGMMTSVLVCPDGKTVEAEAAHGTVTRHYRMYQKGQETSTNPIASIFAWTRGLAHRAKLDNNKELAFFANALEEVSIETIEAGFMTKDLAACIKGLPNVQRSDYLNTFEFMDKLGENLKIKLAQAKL
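IDH1-R132H (0.5 ug/mL) preincubated 30 min with compound, then NADPH (0.016 mM) and alpha-KG (2 mM) added; 80 min at RT, pH 7.5. Remaining NADPH coupled via diaphorase/resazurin to fluorescence (540/590 nm); concentration-response curves normalized to no-enzyme control.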
ATXN2 expr inh = Primary qHTS for Inhibitors of ATXN expression. HEK-293 ATXN2-luciferase reporter, luminescence, 24 h. Potency, µM (highest dose often 57 µM), actives largely listed as inhibitors. 0.72% of 360,000 active. AID 1745845, 2022; also: nearly all actives have a fitted effect of over 55% in size
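qHTS (up to 57 uM final) was run with 24 h compound exposure of reporter cells at 37 °C. Each well was multiplexed: SteadyGlo luminescence measured ATXN2-luciferase expression after a fluorogenic Gly-Phe-AFC viability readout (25 uM final).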
S2 tox = Viability Counterscreen for Primary qHTS for Inhibitors of ATXN expression | 0.49% of 400,000 active | Potency, µM (top dose mostly 56.7 µM), most hits filed as cytotoxic | S2 cells (HEK-293 line with an ATXN2-luciferase reporter) viability, CellTiter-Fluor protease fluorescence, 24 h | AID 651635, 2014; also: nearly all actives have a fitted effect of over 40% in size
TGFb confirm = qHTS for Inhibitors of TGF-b: Confirmation of Cherry Picks; HepG2 CAGA-GFP TGF-b reporter, GFP fluorescence, 18 h; cells stimulated with TGF-beta, 500 pg/mL; Potency, µM (doses to about 46.1 µM), usual class: inhibitors; shares compounds with TGFb inhibitor; 63% of 1,600 active; also: nearly all actives have a fitted effect of over 65% in size
HepG2 tox-2 = qHTS for Inhibitors of TGF-b: Cytotox Counterscreen for Cherry Picks. shares compounds with TGFb inhibitor. 27% of 1,600 active. HepG2 CAGA-GFP viability, ATP luminescence, 18 h; cells stimulated with TGF-beta, 500 pg/mL. Potency, µM (top dose mostly 46.1 µM), actives largely listed as inhibitors; also: nearly all actives have a fitted effect of over 70% in size
TGFb CCL64 inh = qHTS for Inhibitors of TGF-b: CCL64 Cells Orthogonal Assay for Cherry Picks | 41% of 1,600 active | CCL64 CAGA-GFP reporter, TGF-b stimulated, GFP fluorescence, 18 h | Potency, µM (titrated, usually from 46.1 µM), hits mostly inhibitors | shares compounds with TGFb inhibitor; also: nearly all actives have a fitted effect of over 65% in size
COP TGFb inh = qHTS for Inhibitors of TGF-b: Hit Validation in HepG2 Cells using COP promoter; shares compounds with TGFb inhibitor; HepG2 COP-GFP TGF-b reporter, GFP fluorescence, 18 h; cells stimulated by added recombinant TGF-beta; Potency, µM (series often up to 46.1 µM), actives largely listed as inhibitors; 3% of 1,600 active; also: nearly all actives have a fitted effect of over 70% in size
Numbers stand for hits; [ ] = dose if it differs, or a comment. Rows were chosen to be rich in hits. Some 2.2% of all compounds tested hit in one or more screens of this group. Unless noted, calls follow the shape of the dose curve; as a rule, active = well fitted curve in the direction sought with a large enough effect; inconclusive = small, poorly fitted or top-dose-only effect, or another doubt; inactive = no such curve, though single readings can be large; an effect the other way counts as inactive or inconclusive.

Results for CC(C)C[C@H]1CNC(=S)N1C[C@H]1CCCN1C[C@H](Cc1ccccc1)N1C[C@H](Cc2ccc(O)cc2)N(CCc2ccccc2)C1=S ?
HepG2 tox-1: inactive; LDHA block: inactive; TGFb inhibitor: 7.1µM; ATXN2 expr inh: inconclusive; S2 tox: inconclusive; TGFb confirm: 12µM; HepG2 tox-2: inactive; TGFb CCL64 inh: inconclusive; COP TGFb inh: inactive

How did CC(C)c1ccc(/C=C(\c2nc3ccccc3[nH]2)S(=O)(=O)c2ccccc2)cc1 do in these assays?
HepG2 tox-1: 10µM; LDHA block: inactive; TGFb inhibitor: 7.9µM; IDH1 R132H inh: inactive; ATXN2 expr inh: inconclusive; S2 tox: inconclusive; TGFb confirm: 16µM; HepG2 tox-2: 10µM; TGFb CCL64 inh: 4.6µM; COP TGFb inh: inactive

How did CCn1c(C(=O)N2CCCC(C(=O)NCCc3ccc(C)cc3)C2)cc2sccc21 (configuration not stated) do in these assays?
HepG2 tox-1: inactive; LDHA block: inactive; TGFb inhibitor: 12.6µM; IDH1 R132H inh: inactive; ATXN2 expr inh: inconclusive; S2 tox: inconclusive; TGFb confirm: inconclusive; HepG2 tox-2: inactive; TGFb CCL64 inh: inactive; COP TGFb inh: inactive

What do the screens show for `O=C(/C=C/c1ccccc1)c1ccccc1`?
HepG2 tox-1: inactive; LDHA block: inactive; TGFb inhibitor: inconclusive; IDH1 R132H inh: inactive; ATXN2 expr inh: inactive; S2 tox: inactive

How did Cc1ccc(Nc2nc(-c3ccncc3)nc3ccccc23)cc1 do in these assays?
HepG2 tox-1: inactive; LDHA block: inactive; TGFb inhibitor: inactive; IDH1 R132H inh: inactive; ATXN2 expr inh: inconclusive; S2 tox: inactive; TGFb confirm: inactive; HepG2 tox-2: inconclusive; TGFb CCL64 inh: inactive; COP TGFb inh: inactive

What do the screens show for `O=c1cc(-c2ccccc2Cl)oc2ccc([N+](=O)[O-])c(O)c12`?
HepG2 tox-1: inactive; LDHA block: inactive; TGFb inhibitor: inactive; IDH1 R132H inh: inactive; ATXN2 expr inh: inactive; S2 tox: inactive

What do the screens show for `CCCCN1CC(c2nc3ccccc3n2CCCCOc2cc(C)cc(C)c2)CC1=O` (configuration not stated)?
HepG2 tox-1: inactive; LDHA block: inactive; TGFb inhibitor: inconclusive; IDH1 R132H inh: inactive; ATXN2 expr inh: inconclusive; S2 tox: inconclusive

Results for N#CC(c1cccc(Cl)c1)c1ccc2c(C(F)(F)F)cc(C(F)(F)F)nc2n1 (configuration not stated) ?
HepG2 tox-1: inactive; LDHA block: inactive; TGFb inhibitor: 1.3µM; IDH1 R132H inh: inactive; ATXN2 expr inh: 2.5µM; S2 tox: 5.6µM; TGFb confirm: 0.37µM; HepG2 tox-2: 1.3µM; TGFb CCL64 inh: 1.2µM; COP TGFb inh: inactive

What do the screens show for `O=C1SCC(c2ccccc2)=NN1Cc1ccccc1`?
HepG2 tox-1: inactive; LDHA block: inactive; TGFb inhibitor: inactive; IDH1 R132H inh: inactive; ATXN2 expr inh: inactive; S2 tox: inactive

Results for CCC(C)Sc1ccc([C@@H]2[C@@H]3C(=O)N(CC)C(=O)[C@@H]3[C@]3(C(=O)OC)CCCCN23)cc1OC (some centres not stated) ?
HepG2 tox-1: inactive; LDHA block: inactive; TGFb inhibitor: inconclusive; IDH1 R132H inh: inactive; ATXN2 expr inh: inactive; S2 tox: inactive; TGFb confirm: inconclusive; HepG2 tox-2: inactive; TGFb CCL64 inh: inactive; COP TGFb inh: inactive

How did O=c1[nH]c(=O)n(C2CC(O)C(CO)O2)cc1I (configuration not stated) do in these assays?
HepG2 tox-1: inactive; LDHA block: inactive; TGFb inhibitor: inactive; IDH1 R132H inh: inactive; ATXN2 expr inh: inactive; S2 tox: inactive

What do the screens show for `CCCCC(CC)C(=O)Nc1ncc([N+](=O)[O-])s1` (configuration not stated)?
HepG2 tox-1: inactive; LDHA block: inactive; TGFb inhibitor: 11µM; IDH1 R132H inh: inactive; ATXN2 expr inh: inconclusive; S2 tox: inconclusive; TGFb confirm: 7.3µM; HepG2 tox-2: inconclusive; TGFb CCL64 inh: inconclusive; COP TGFb inh: inactive

How did CCn1c2ccccc2c2cc(/C=N/NC(=O)c3ccccc3C)ccc21 do in these assays?
HepG2 tox-1: inactive; LDHA block: inactive; TGFb inhibitor: 3.98µM; IDH1 R132H inh: inactive; ATXN2 expr inh: inconclusive; S2 tox: inactive; TGFb confirm: 8.2µM; HepG2 tox-2: 4.11µM; TGFb CCL64 inh: inconclusive; COP TGFb inh: inactive

What do the screens show for `COc1ccccc1N1CCN(C(=O)c2ccc(-c3ccc(Cl)cc3)o2)CC1`?
HepG2 tox-1: inactive; LDHA block: inactive; TGFb inhibitor: 8.91µM; IDH1 R132H inh: inactive; S2 tox: inconclusive; TGFb confirm: 13µM; HepG2 tox-2: 11.6µM; TGFb CCL64 inh: inconclusive; COP TGFb inh: inactive

How did COc1ccc(C2/C=C\CN(CC3CC3)C(Cc3ccccc3)C(=O)N2Cc2ccc(F)cc2)cc1 (configuration not stated) do in these assays?
HepG2 tox-1: inactive; TGFb inhibitor: inactive

What do the screens show for `COc1ccc(CNC(=O)C[C@H]2C[C@H](C(=O)N3CCOCC3)[C@@]3(CCC4CCCC4)c4[nH]c5cc(-c6ccco6)ccc5c4CCN3C2=O)cc1OC`?
HepG2 tox-1: inactive; LDHA block: inactive; TGFb inhibitor: 13µM; IDH1 R132H inh: inactive; ATXN2 expr inh: inconclusive; S2 tox: inactive; TGFb confirm: 6.5µM; HepG2 tox-2: inactive; TGFb CCL64 inh: inconclusive; COP TGFb inh: inactive

Results for Fc1ccc(-c2csc3ncnc(N4CCc5ccccc5C4)c23)cc1 ?
HepG2 tox-1: inactive; LDHA block: inactive; TGFb inhibitor: 18µM; IDH1 R132H inh: inactive; ATXN2 expr inh: inactive; S2 tox: inconclusive; TGFb confirm: 16µM; HepG2 tox-2: inconclusive; TGFb CCL64 inh: inconclusive; COP TGFb inh: inactive

What do the screens show for `Nc1ncnc2nc(SCC(=O)Nc3ccccc3F)[nH]c12`?
HepG2 tox-1: inactive; LDHA block: inactive; TGFb inhibitor: 7.9µM; IDH1 R132H inh: inactive; ATXN2 expr inh: inactive; S2 tox: inactive; TGFb confirm: 10µM; HepG2 tox-2: inactive; TGFb CCL64 inh: 16µM; COP TGFb inh: inactive

Assay outcomes as filed in PubChem.
